High-throughput results: PubChem, National Center for Advancing Translational Sciences (NCATS)
Shown are actives, neighbours in structure and some others; about 18% of the full set was active somewhere.
IL-1B inflam inh: qHTS for Inhibitors of Inflammasome Signaling: IL-1-beta AlphaLISA Primary Screen. activity change, % at 57.5 µM. AID 743279, 2014. THP-1 LPS/ATP IL-1B secretion, AlphaLISA, 16 h; hits give low values. 360,000 compounds, 4.7% hits; in the data active = activity change below about -50%; inconclusive = mostly about -30% to -49%
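THP-1 cells pretreated 1 hr with compounds (up to 57.5 uM final), then stimulated with LPS (250 ng/mL final) plus ATP (1.25 mM final); secreted IL-1B measured by AlphaLISA after 16 hr, decreased signal indicating inhibition.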
VP16 counter: VP16 counterscreen qHTS for inhibitors of ROR gamma transcriptional activity | Drosophila S2 Gal4-VP16 UAS-luciferase, luminescence, 20 h | Potency, µM (top dose mostly 53.6 µM), without a hit: at the top dose activity, negative = inhibition, most hits filed as inhibitors | 310,000 compounds, 3.5% hits | AID 2546, 2010;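 note: Gal4-VP16 expression switched on by copper sulfate through the metallothionein promoter; potency is the fitted concentration of half-maximal effect; nearly all actives have a fitted effect of over 50% in size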
TDP1 cell CPT: qHTS for Inhibitors of human tyrosyl-DNA phosphodiesterase 1 (TDP1): qHTS in cells in presence of CPT. chicken DT40 Tdp1-/-;hTDP1 cells + 20 nM CPT, ATP luminescence, 48 h. Potency, µM (highest dose often 46.2 µM), for the others: top-dose activity change, negative = growth inhibition, most hits filed as inhibitors. 420,000 compounds, 12% hits; note: potency is the fitted concentration of half-maximal effect; nearly all actives have a fitted effect of over 55% in size
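Chicken DT40 Tdp1-/- cells stably complemented with human TDP1 were seeded at 400 cells/well in medium containing 20 nM camptothecin, exposed to pin-transferred compounds, and grown at 37 °C for at least 48 hr. Viability was read as ATP luminescence.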
LDHA block: qHTS assay for inhibitors of human lactate dehydrogenase; 480,000 compounds, 0.15% hits; purified LDHA, NADH/diaphorase-resazurin fluorescence; hits give low values; activity change, % (values are at about 110 or 230 µM); in the data active = activity change below about -30%; inconclusive = mostly about -25% to -30%;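 note: plate controls were DMSO wells for no effect and wells without enzyme for full effect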
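Enzyme activity of human lactate dehydrogenase 5 (2 nM; 0.06 mM NADH, 0.2 mM pyruvate, 5 min, RT) is measured via a resazurin/diaphorase fluorescence readout of residual NADH.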
DT40 TDP1 no CPT: qHTS for Inhibitors of human tyrosyl-DNA phosphodiesterase 1 (TDP1): qHTS in cells in absence of CPT; DT40 Tdp1-/- hTDP1 cells, no CPT, ATP luminescence, 48 h; Potency, µM (top dose mostly 46.2 µM), for the others: at the highest dose activity change, negative = growth inhibition, hits mostly inhibitors; 420,000 compounds, 15% hits; AID 686978, 2013; note: potency is the fitted concentration of half-maximal effect; nearly all actives have a fitted effect of over 55% in size
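DT40 Tdp1-/-;hTDP1 cells, no CPT (DMSO vehicle only), 400 cells/well; compounds pin-transferred; ≥48 hr, 37 °C; CellTiter-Glo 30 min RT dark, luminescence read.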
RORg inh: qHTS for inhibitors of ROR gamma transcriptional activity | Nuclear receptor ROR-gamma (Mus musculus), P51450 | Drosophila S2 Gal4-RORgamma UAS-luciferase reporter, 20 h | Potency, µM (highest dose often 53.6 µM), without a hit: at the top dose activity change, negative = inhibition, usual class: inhibitors | 310,000 compounds, 5.4% hits; note: potency is the fitted concentration of half-maximal effect; nearly all actives have a fitted effect of over 60% in size
Target sequence (P51450 whole entry, looked up, the tested form may be a part): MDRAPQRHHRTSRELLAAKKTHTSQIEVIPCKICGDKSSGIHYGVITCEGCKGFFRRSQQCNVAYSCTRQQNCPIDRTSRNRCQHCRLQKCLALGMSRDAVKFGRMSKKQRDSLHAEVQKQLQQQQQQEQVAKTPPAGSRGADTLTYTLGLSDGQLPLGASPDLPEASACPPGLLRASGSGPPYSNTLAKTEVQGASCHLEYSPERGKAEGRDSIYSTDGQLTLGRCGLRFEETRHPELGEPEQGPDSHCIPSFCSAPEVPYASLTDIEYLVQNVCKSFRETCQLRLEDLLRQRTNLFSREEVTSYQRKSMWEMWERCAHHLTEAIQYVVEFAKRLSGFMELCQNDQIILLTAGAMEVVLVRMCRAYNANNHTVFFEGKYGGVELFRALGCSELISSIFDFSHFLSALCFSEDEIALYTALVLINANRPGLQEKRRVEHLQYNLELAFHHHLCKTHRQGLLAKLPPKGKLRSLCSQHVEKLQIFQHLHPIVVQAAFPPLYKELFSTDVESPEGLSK
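Schneider cells (Drosophila), stable Gal4 DBD–ROR gamma + UAS-luc; 1 hr cmpd preincubation; Cu2+ induction 700 uM final; 20 hr ambient; luminescence.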
Numbers without * were called inactive; ? = inconclusive; . = no result shown; [ ] = remark or other dose. Unless noted, calls come from the whole dose curve; as a rule, active = well fitted curve in the direction sought with a large enough effect; inconclusive = small, poorly fitted or top-dose-only effect, or another doubt; inactive = no such curve, though single readings can be large; an effect the other way counts as inactive or inconclusive. Unless noted, % is set by controls: 0 for no effect and ±100 for the full control effect.

SMILES	IL-1B inflam inh	VP16 counter	TDP1 cell CPT	LDHA block	DT40 TDP1 no CPT	RORg inh
O=S(CC(O)(c1ccccc1)c1ccccc1)CC(O)(c1ccccc1)c1ccccc1	-10.4	.	18.4µM*	-7.8	18.4µM*	.
CC(C)N1CCc2c(sc(NC(=O)CCS(=O)(=O)c3ccccc3)c2C(N)=O)C1	-3.9	-4.6%	?	0.0	?	1.6%
CN1CCN(C(=O)C2=C[C@@H](c3ccc(Br)cc3)C[C@@H](OCc3ccc(CO)cc3)O2)CC1	-6.8	-23.2%	?	-0.9	?	-114.5%
CC(N(C)C(=O)CCc1ccco1)C(C)(C)C (stereo unspecified)	.	.	.	3.7	.	.
O=S(=O)(Nc1cccnc1)c1cccc(C(F)(F)F)c1	-4.0	-6.7%	-8.7%	-1.1	-13.0%	-8.6%
CCS(=O)(=O)c1ccc(O)c(NC(=O)/C=C/c2ccccc2)c1	13.9	3.1%	0.1%	-4.8	-9.5%	?
Cc1ccc(C(=O)C(C)Sc2nc(CN3CCOCC3)nc3ccccc23)cc1 (stereo unspecified)	.	.	.	-1.1	.	.
Cc1cc(N=Cc2c(O)n(-c3cccc(Cl)c3)c(=O)c3ccccc23)no1	0.0	-3.1%	11.6µM*	-4.4	20.6µM*	14.7%
Brc1ccc2c(c1)CN1CCCC1=N2	-7.6	-16.8%	13µM*	-1.8	20.6µM*	-30.9%
COc1cc2c(cc1OC)CN(C(=O)c1ccc([N+](=O)[O-])o1)CC2	?	-11.8%	?	8.3	?	-36.0%
Cc1ccc(C)c(C(=O)c2sc(Nc3cccc(F)c3)nc2N)c1	.	.	.	-0.8	.	.
COc1cc(CNCCN(C)C)c(Br)cc1OC1CCCC1	0.0	2.5%	18.4µM*	-6.2	?	-32.8%
COC(=O)c1cn(C(=O)/C=C/c2ccc(OC)c(OC)c2)c2ccccc12	-68.8*	-0.3%	?	-0.8	16.4µM*	23.6%
COC(=O)/C(=C1/Oc2ccc(C(C)(C)C)cc2S1)C(F)(F)F	-0.4	-14.9%	-3.0%	-5.6	22.4%	14.2%
COc1ccc(CCNC(=O)c2ccc3c(Cl)c4c(nc3c2)CCCC4)cc1OC	.	.	14.6µM*	-4.8	4.11µM*	.
COc1cc(Cn2c3ccc(NC(=O)CC(C)C(F)(F)F)cc3c(=O)n2C)ccc1F (stereo unspecified)	-14.2	.	?	2.5	16.4µM*	.
COc1ccc(CNC(=O)Nc2ccc3c(c2)N(C)C(=O)c2ccccc2S3)cc1	.	.	?	-7.8	20.6µM*	.
Brc1ccc(C2Nc3cccc4cccc(c34)N2)o1	-77.3*	2.2%	20.6µM*	14.9	18.4µM*	2.6%
CC1(C)Cc2c(c(N3CCOCC3)nc3sc4c(NCCc5ccccc5)nnnc4c23)CO1	.	.	.	-0.3	.	.
CNC(=O)c1nn(CN2CCN(Cc3cccc(C)c3)CC2)c(=O)c2ccccc12	.	.	.	-4.3	.	.
COc1ccc(/C=N/n2cnn(Cc3ccccc3Cl)c2=S)cc1OC	-54.6*	?	?	2.6	?	21.5%
COc1cc(OC)cc(C(=O)Nc2ccccc2S(=O)(=O)N2CCCC2OC(C)=O)c1 (stereo unspecified)	80.1	-6.8%	?	-3.7	?	-4.0%
CCCCn1c(O)c(C2=Nc3ccccc3SC(c3cccc(O)c3)C2)c(=O)[nH]c1=O (stereo unspecified)	.	.	.	3.5	.	.
CCCn1nc(S(=O)(=O)N2CCCCC2)c(C(=O)OCC)c1C	.	.	.	10.1	.	.
O=C(CSc1nnc2c(n1)[nH]c1ccccc12)N1CCCCC1	11.2	-12.3%	-0.5%	-1.0	-27.1%	15.3%
SMILES	IL-1B inflam inh	VP16 counter	TDP1 cell CPT	LDHA block	DT40 TDP1 no CPT	RORg inh
CCn1nc(C(=O)OC(C)C(=O)Nc2ccccc2C)c2ccccc2c1=O (stereo unspecified)	.	.	.	2.7	.	.
CC(=O)c1cccc(NC(=O)c2ccccc2CSc2nc3ccccc3o2)c1	.	.	.	-5.1	.	.
NNc1nc2sc3c(c2c(=O)n1-c1ccccc1)CCCC3	26.6	?	18.4µM*	9.9	?	?
COc1ccc(CNC(=O)Cc2c(C)c3c(OC(C)=O)cc(OC(C)=O)cc3oc2=O)cc1OC	.	.	.	10.5	.	.
Cc1ccc(C)c(NC(=S)NCCN2CCOCC2)c1	17.8	.	-22.2%	-0.6	2.5%	.
Cc1cc(F)ccc1S(=O)(=O)Nc1ccc2oc3c(c2c1)CC(C)CC3 (stereo unspecified)	.	.	?	-4.1	?	.
CC(=O)Nc1ccc(-c2csc(NC(=O)c3cc4cnn(C(C)C)c4nc3C)n2)cc1	.	.	.	-0.2	.	.
CCC(NC(=O)NC12CC3CC(CC(C3)C1)C2)c1ccc(Cl)cc1 (stereo unspecified)	.	.	.	8.6	.	.
Cc1sc2ncnc(NCC(c3ccccc3)N(C)C)c2c1C (stereo unspecified)	?	20.5%	?	-6.6	?	-9.6%
O=S(=O)(NCCc1csc2nc(-c3ccc(F)cc3)nn12)c1ccc(Oc2ccccc2)cc1	.	.	14.6µM*	-1.2	20.6µM*	.
S=C1NC2=C(CCc3ccccc32)C(c2ccccc2Cl)N1 (stereo unspecified)	.	.	.	9.4	.	.
Cc1ccccc1Oc1nc(-c2ccccn2)nc2ccccc12	?	1.26µM*	4.11µM*	1.9	5.17µM*	0.316µM*
Cc1ccccc1NC(=O)c1[nH]cnc1C(=O)NN	16.2	4.2%	16.2%	-9.8	6.5%	-17.6%
COc1ccc(C)cc1-n1nnnc1SCc1cc(=O)n2cc(C)ccc2n1	-28.2	-5.7%	8.2µM*	-3.3	7.31µM*	-2.6%
COc1ccc2cc(CN(CC3CCCO3)S(=O)(=O)c3ccc(C(C)=O)cc3)c(=O)[nH]c2c1 (stereo unspecified)	-0.6	-5.1%	-26.9%	-7.0	?	-4.3%
Cc1ccc(NC(=S)NNC(=O)c2ccc(N3CCOCC3)c([N+](=O)[O-])c2)cc1Cl	-15.7	12.6µM*	0.6%	-14.9	-11.9%	15.8µM*
CC1=C(c2ccccc2)C(O)(c2ccccc2)C(C)C1=O (stereo unspecified)	57.5	.	16.4µM*	-8.0	16.4µM*	.
N#Cc1ccc(OCC(O)CSc2ccc(O)cc2)cc1 (stereo unspecified)	.	.	.	-0.8	.	.
COC(=O)c1cc(Cl)c(NC(=O)/C=C/c2ccc(Cl)cc2)cc1OC	0.0	-9.1%[0.365 µM]	?	7.7	?	?
COc1ccc(CCNC(=O)c2ccc3c(Cl)c4c(nc3c2)CCCC4)c(OC)c1	.	.	16.4µM*	-1.0	18.4µM*	.
CCCc1cc(C(=O)N(C2CCCCC2)C2CCCCC2)no1	53.6	-2.1%	?	2.4	29.1µM*	21.4%
CCCCCOc1ccc(OC(=O)c2ccncc2)cc1	23.4	0.1%	11.6µM*	-1.1	13µM*	-30.2%
Cc1cn([C@H]2C[C@H](N=[N+]=[N-])[C@H](CO)O2)c(=O)[nH]c1=O	.	4.0%	.	.	.	3.2%[10 µM]
